Measurements published in publication PMC5836133, “The intracellular immune receptor Rx1 regulates the DNA-binding activity of a Golden2-like transcription factor”.
Over roughly 16,000 sequences, “e-score” has its median near -0.044; the highest 2% begin near 0.38. For the sample, the highest values were picked, then their nearest neighbours and some sequences at random.

Biological target: T1, GST-NbGlk1(82-244) (Nicotiana benthamiana)
T1 chain: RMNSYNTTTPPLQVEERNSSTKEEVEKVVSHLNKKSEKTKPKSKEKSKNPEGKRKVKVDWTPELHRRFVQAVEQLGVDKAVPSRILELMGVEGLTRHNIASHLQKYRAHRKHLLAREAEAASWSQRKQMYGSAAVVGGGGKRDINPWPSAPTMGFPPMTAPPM
Experiment: protein-binding microarray; NbGlk1 is a Golden2-like transcription factor of Nicotiana benthamiana; high values mean tight binding
Details: protein: recombinant; tags: GST (pTH6838); dsDNA, one strand shown

Row | Sequence | binding signal
1 | ATATCGCG | 0.415 ± 0.00817 E-score
2 | AATCTACC | 0.404 ± 0.00847 E-score
3 | AAGAATCA | 0.3254 ± 0.00141 E-score
4 | ACGAAATA | 0.246 ± 0.0511 E-score
5 | ACGCAATC | 0.4798 ± 0.00123 E-score
6 | ACAATCTC | 0.373 ± 0.047 E-score
7 | AATCGGGT | 0.272 ± 0.0576 E-score
8 | ACGGATAC | 0.2607 ± 0.00125 E-score
9 | AGATCGGA | 0.277 ± 0.0345 E-score
10 | ATTACGCA | 0.355 ± 0.0219 E-score
11 | AAAATACG | 0.286 ± 0.0671 E-score
12 | AAATATCT | 0.407 ± 0.0254 E-score
13 | ATCTTGAA | 0.286 ± 0.0202 E-score
14 | ACGATCGC | 0.252 ± 0.0832 E-score
15 | ATCCTCGC | 0.205 ± 0.0887 E-score
16 | ATATTTCC | 0.369 ± 0.00928 E-score
17 | AAGGATTG | 0.247 ± 0.0253 E-score
18 | ATATTCGA | 0.293 ± 0.0238 E-score
19 | ATCCCGCA | 0.289 ± 0.00853 E-score
20 | AGGGAAAT | 0.334 ± 0.0487 E-score
21 | ACAAGATC | 0.2947 ± 0.00243 E-score
22 | AGCAAATA | 0.221 ± 0.0663 E-score
23 | AATCCCAG | 0.342 ± 0.0163 E-score
24 | ACCGGATC | 0.21 ± 0.0564 E-score
25 | AAGATTGG | 0.206 ± 0.0123 E-score

Row | Sequence | binding signal
26 | ATCTCGTA | 0.376 ± 0.0288 E-score
27 | ATCCTGAG | 0.23 ± 0.00887 E-score
28 | AATCACGC | 0.256 E-score
29 | AGATTGCT | 0.426 ± 0.00629 E-score
30 | ATATTCGC | 0.321 ± 0.0229 E-score
31 | ACGATTCT | 0.362 ± 0.0226 E-score
32 | CAATCATA | 0.255 ± 0.00353 E-score
33 | AGGCAGAT | 0.213 ± 0.0549 E-score
34 | AATAGAGA | 0.257 ± 0.00976 E-score
35 | AAGGAAAT | 0.3484 ± 0.000416 E-score
36 | AATAGAAT | 0.2556 ± 0.00204 E-score
37 | ATTTGTAG | 0.21 ± 0.125 E-score
38 | AGAAATCA | 0.3794 ± 0.00281 E-score
39 | ATTTGCCA | 0.358 ± 0.051 E-score
40 | ATTTCGGG | 0.27 ± 0.0618 E-score
41 | AATCCTAC | 0.3426 ± 0.00211 E-score
42 | AATCCTGC | 0.356 ± 0.0181 E-score
43 | ATCCTCCG | 0.257 ± 0.0282 E-score
44 | ATATTCCG | 0.36 ± 0.00732 E-score
45 | ATACAAAA | 0.251 ± 0.0113 E-score
46 | AATCTGTA | 0.414 ± 0.00915 E-score
47 | ACGTGATC | 0.232 ± 0.0142 E-score
48 | AATCGCAC | 0.296 ± 0.0196 E-score
49 | ACTCGTAA | 0.247 ± 0.062 E-score
50 | ACCCAGAT | 0.247 ± 0.0788 E-score

Row | Sequence | binding signal
51 | ATCCTCCA | 0.285 ± 0.089 E-score
52 | AATCAGGG | 0.313 ± 0.0785 E-score
53 | AATCGTGG | 0.286 ± 0.072 E-score
54 | ACGAATCA | 0.247 ± 0.0177 E-score
55 | ATTTGCAA | 0.304 ± 0.00257 E-score
56 | ATCCCCAT | 0.277 ± 0.00736 E-score
57 | ACTGAGAT | 0.247 ± 0.0201 E-score
58 | AGATTCTG | 0.4694 ± 0.00442 E-score
59 | AAATCGGT | 0.325 ± 0.0221 E-score
60 | ATCCAAAA | 0.261 ± 0.0307 E-score
61 | AGCGGATA | 0.27 ± 0.022 E-score
62 | AATCATCG | 0.225 ± 0.0433 E-score
63 | AGATTTTA | 0.414 ± 0.0235 E-score
64 | ACAGTATC | 0.304 ± 0.0326 E-score
65 | ATAGAATC | 0.397 ± 0.032 E-score
66 | AGAATCAT | 0.359 ± 0.0327 E-score
67 | ATAGTAGA | 0.201 ± 0.11 E-score
68 | ATTACATA | 0.267 ± 0.0926 E-score
69 | ACGATTTG | 0.264 ± 0.0306 E-score
70 | AGATCTCA | 0.413 ± 0.0152 E-score
71 | CACAGATA | 0.28 ± 0.0657 E-score
72 | AAAAGATT | 0.388 ± 0.0102 E-score
73 | AAAATTTA | 0.248 ± 0.0263 E-score
74 | CACTGATA | 0.208 ± 0.181 E-score
75 | ATAGTAAT | 0.315 ± 0.0567 E-score

Row | Sequence | binding signal
76 | ATAACGTA | 0.205 ± 0.0524 E-score
77 | ATCTATAC | 0.231 ± 0.121 E-score
78 | AATATCCG | 0.426 ± 0.013 E-score
79 | ATATCTCG | 0.435 ± 0.0109 E-score
80 | ATACAGAA | 0.221 ± 0.0562 E-score
81 | AATTTCCT | 0.255 ± 0.00447 E-score
82 | ATCCTTAC | 0.266 ± 0.0362 E-score
83 | ATTACTAG | 0.207 ± 0.0664 E-score
84 | AATATTTG | 0.2529 ± 0.00132 E-score
85 | AATCCGGG | 0.368 ± 0.0574 E-score
86 | ATCTGCAT | 0.31 ± 0.0522 E-score
87 | AATCGGTA | 0.257 ± 0.0795 E-score
88 | ACGGATTA | 0.312 ± 0.00583 E-score
89 | AAGATCAG | 0.222 ± 0.0847 E-score
90 | ATAGATAC | 0.26 ± 0.0116 E-score
91 | ATAGCGAT | 0.247 ± 0.0104 E-score
92 | AAGAATCG | 0.374 ± 0.0323 E-score
93 | AAATCAGG | 0.365 ± 0.0118 E-score
94 | AGAATCGG | 0.375 ± 0.00432 E-score
95 | AAGATACT | 0.2834 ± 0.00149 E-score
96 | ACGATACG | 0.207 ± 0.012 E-score
97 | AATCTCAA | 0.421 ± 0.0141 E-score
98 | AGCGATCC | 0.274 ± 0.0142 E-score
99 | ATTGCAAA | 0.212 ± 0.0169 E-score
100 | ATATCGTG | 0.348 ± 0.0162 E-score

Row | Sequence | binding signal
101 | ATATTGAT | 0.248 ± 0.0795 E-score
102 | AGGAATCC | 0.422 ± 0.0123 E-score
103 | ATTGTGTA | 0.249 ± 0.00712 E-score
104 | AAATCGTT | 0.248 ± 0.085 E-score
105 | AAGATCTC | 0.406 ± 0.00477 E-score
106 | AATTTGCG | 0.223 ± 0.0644 E-score
107 | AGGATTTC | 0.469 ± 0.0121 E-score
108 | ATCTTAAC | 0.317 ± 0.00626 E-score
109 | AATATTGA | 0.222 ± 0.0953 E-score
110 | AATATTTC | 0.34 ± 0.0237 E-score
111 | ATATCTCC | 0.388 ± 0.0404 E-score
112 | ACTTGGAT | 0.263 ± 0.0442 E-score
113 | ACTGCAAT | 0.211 ± 0.0632 E-score
114 | ATAAAAAT | 0.292 ± 0.0292 E-score
115 | ATCTGTGA | 0.344 ± 0.0977 E-score
116 | ATTTCACG | 0.242 ± 0.0818 E-score
117 | ATCTTGGG | 0.216 ± 0.0663 E-score
118 | ATTCCCCA | 0.256 ± 0.075 E-score
119 | ATATTACA | 0.281 ± 0.0562 E-score
120 | AATCAGGA | 0.394 ± 0.0134 E-score
121 | ATCCAAAC | 0.241 ± 0.133 E-score
122 | AAGCATAT | 0.213 ± 0.0284 E-score
123 | CAAATCAA | 0.228 ± 0.037 E-score
124 | ATATTCGG | 0.228 ± 0.0147 E-score
125 | ATCAGGAA | 0.288 ± 0.064 E-score

Row | Sequence | binding signal
126 | AAAATAAA | 0.218 ± 0.15 E-score
127 | ATATGATA | 0.219 ± 0.000234 E-score
128 | ACATATCA | 0.216 ± 0.0561 E-score
129 | ATGATCTC | 0.237 ± 0.0252 E-score
130 | ATCCTAGA | 0.263 ± 0.0827 E-score
131 | ACGATCTA | 0.252 ± 0.0264 E-score
132 | ATTTTCAC | 0.34 ± 0.0212 E-score
133 | ATAATATC | 0.347 ± 0.0287 E-score
134 | AATCGACT | 0.263 ± 0.0439 E-score
135 | ATATACAG | 0.262 ± 0.0848 E-score
136 | ATAGAAAT | 0.249 ± 0.0207 E-score
137 | AATCTCGG | 0.429 ± 0.00874 E-score
138 | ATTTCGTA | 0.399 ± 0.0199 E-score
139 | AGGATTCC | 0.448 ± 0.00523 E-score
140 | AATCTAGG | 0.4332 ± 0.00364 E-score
141 | ATTTTCCC | 0.304 ± 0.0203 E-score
142 | AATGAATC | 0.262 ± 0.0542 E-score
143 | AACAGATA | 0.271 ± 0.00439 E-score
144 | ACGAATCG | 0.283 ± 0.0452 E-score
145 | CAGATTCG | 0.438 ± 0.0122 E-score
146 | AAATCGAC | 0.341 ± 0.00515 E-score
147 | ATGCAAAT | 0.299 ± 0.0135 E-score
148 | CAATCCCA | 0.279 ± 0.00457 E-score
149 | AAAGATCC | 0.292 ± 0.0246 E-score
150 | ACATGTGA | 0.201 ± 0.017 E-score

Row | Sequence | binding signal
151 | ATGGAATC | 0.385 ± 0.0354 E-score
152 | AGAATTTA | 0.222 ± 0.00311 E-score
153 | AAATCATG | 0.332 ± 0.0128 E-score
154 | AATCTCGA | 0.436 ± 0.00491 E-score
155 | CAGATCTC | 0.423 ± 0.0294 E-score
156 | AAGATATG | 0.352 ± 0.0302 E-score
157 | AAAATCAT | 0.302 ± 0.0817 E-score
158 | ATCTTTGG | 0.304 ± 0.0128 E-score
159 | AGGATCGC | 0.357 ± 0.0151 E-score
160 | AAATTTCA | 0.229 ± 0.0474 E-score
161 | ATCTGAAT | 0.319 ± 0.0412 E-score
162 | AATCGACG | 0.243 ± 0.0212 E-score
163 | ATCCGCAT | 0.272 ± 0.0412 E-score
164 | ATCTGAGG | 0.265 ± 0.031 E-score
165 | ACAGAAAT | 0.248 ± 0.0234 E-score
166 | AAATATAA | 0.208 ± 0.0739 E-score
167 | AAGAGATA | 0.309 ± 0.0135 E-score
168 | AATAGATA | 0.245 ± 0.0719 E-score
169 | AACTGATT | 0.296 ± 0.0177 E-score
170 | AGATTTCG | 0.4861 ± 0.00274 E-score
171 | AATTACGT | 0.26 ± 0.0756 E-score
172 | AAATCTAA | 0.4499 ± 0.000584 E-score
